This is an account of results in a collection of fitness landscapes (doi:10.1126/science.1257360).

B1: PhoQ; a variant is named by its letters at X, in order, P23837 (parent)
chain: MKKLLRLFFPLSLRVRFLLATAAVVLVLSLAYGMVALIGYSVSFDKTTFRLLRGESNLFYTLAKWENNKLHVELPENIDKQSPTMTLIYDENGQLLWAQRDVPWLMKMIQPDWLKSNGFHEIEADVNDTSLLLSGDHSIQQQLQEVREDDDDAEMTHSVAVNVYPATSRMPKLTIVVVDTIPVELKSSYMVWSWFIYVLSANLLLVIPLLWVAAWWSLRPIEALAKEVRELEEHNRELLNPATTRELTSLVRNLNRLLKSERERYDKYRTTLTDLTHSLKTPLXXLQXXLRSLRSEKMSVSDAEPVMLEQISRISQQIGYYLHRASMRGGTLLSRELHPVAPLLDNLTSALNKVYQRKGVNISLDISPEISFVGEQNDFVEVMGNVLDNACKYCLEFVEISARQTDEHLYIVVEDDGPGIPLSKREVIFDRGQRVDTLRPGQGVGLAVAREITEQYEGKIVAGESMLGGARMEVIFGRQHSAPKDE

Over roughly 140,000 sequences, “enrichment ratio after two sorts for PhoP signalling” has its median near 0; the highest 2% begin near 11. This excerpt belongs to a sample that is enriched for the highest values.

In this experiment the parent is B1. The experiment can be described thus: enrichment ratio after two sorts for PhoP signalling (ratio (wild type AVST 3.29)); higher = more functional. Conditions: with PhoP (E. coli).
On to VMGP, for which the enrichment ratio is ≤ 0.25. DKIR: the enrichment ratio was ≤ 0.25. With PQLM, the enrichment ratio is ≤ 0.25. As for KNVL, the enrichment ratio was ≤ 0.25. The same measure for EARA: ≤ 0.25. As to FQWE, the enrichment ratio was 1.71.

For the variant AIME, the enrichment ratio turned out to be 1.65. As for NHME, the enrichment ratio was ≤ 0.25. The same measure for SHME: ≤ 0.25; for LTME: ≤ 0.25. The figure for THME is 49; for TDVE it is ≤ 0.25. Take AHME: the enrichment ratio turned out to be 12.2. For AAPE, the enrichment ratio is ≤ 0.25. For the variant AAME, the enrichment ratio was determined as 30.8. The same measure for ATME: 7.5; for TDME: 11.5; for AAMY: ≤ 0.25. The same measure for YSHD: ≤ 0.25. Consider PTCC, for which the enrichment ratio was ≤ 0.25. The same measure for MPHN: ≤ 0.25. On to RHYV, for which the enrichment ratio is ≤ 0.25. The figure for TAVD is ≤ 0.25; for SIIF it is 0.435. The same measure for YTVM: ≤ 0.25. With MTIM, the enrichment ratio came out at 25.3. In the case of MTTM, the enrichment ratio amounted to 18.5. With FEVM, the enrichment ratio amounted to 11.6. Consider LTVM, for which the enrichment ratio was ≤ 0.25.

On to MKTM, for which the enrichment ratio is ≤ 0.25. The figure for FCVM is ≤ 0.25; for MTIV it is ≤ 0.25.

As for MTRM, the enrichment ratio was ≤ 0.25.

For FEVA, the enrichment ratio is ≤ 0.25. As for MTTD, the enrichment ratio is ≤ 0.25. In the case of GTVM, the enrichment ratio was determined as 36.9. As to FLDD, the enrichment ratio is ≤ 0.25.

For FDRW, the enrichment ratio is ≤ 0.25. The figure for VFHM is ≤ 0.25. On to MSQP, for which the enrichment ratio was ≤ 0.25.

Take KNYG: the enrichment ratio is ≤ 0.25. Turning to HEVA, the enrichment ratio was ≤ 0.25.

On to IQVM, for which the enrichment ratio was ≤ 0.25.

On to GYAL, for which the enrichment ratio is ≤ 0.25. The figure for SQVM is 19.6; for HEVM it is 24.4; for SEVM it is 18.7.

Take SLVM: the enrichment ratio came out at 2.29. The figure for PLAL is ≤ 0.25; for SCVM it is 8.76; for GLAL it is 12.9. Turning to SAVM, the enrichment ratio was found to be 4.22. The figure for HEGM is ≤ 0.25; for LWIF it is ≤ 0.25.

As to NFST, the enrichment ratio is ≤ 0.25. The figure for PYQI is ≤ 0.25. As to GTRE, the enrichment ratio was ≤ 0.25. As to SHDG, the enrichment ratio came out at 1.66.

Turning to GNVM, the enrichment ratio was 22.8.

On to STVM, for which the enrichment ratio amounted to 16.3.

In the case of MTVM, the enrichment ratio was determined as 12.8.

For the variant MTPM, the enrichment ratio is ≤ 0.25. The same measure for LNVM: ≤ 0.25; for GIVM: 3.78; for NEVM: 7.03.

Take MAVM: the enrichment ratio was ≤ 0.25. The figure for MTVA is ≤ 0.25; for MEVM it is 12.9; for ITVM it is ≤ 0.25. On to KYVM, for which the enrichment ratio is ≤ 0.25. Regarding WVID, the enrichment ratio was ≤ 0.25. For KGWL, the enrichment ratio was ≤ 0.25.

For the variant GFAY, the enrichment ratio was ≤ 0.25. For QNPQ, the enrichment ratio was ≤ 0.25. As to VYSV, the enrichment ratio is ≤ 0.25. Turning to IADP, the enrichment ratio was ≤ 0.25. Turning to TERG, the enrichment ratio is ≤ 0.25. The same measure for EIGI: ≤ 0.25; for GLTI: 11.7.

In the case of GLVM, the enrichment ratio was determined as 16.2. The same measure for GLSF: 4.58; for GLSM: 12.3. For the variant GLTC, the enrichment ratio is ≤ 0.25. Turning to GLWM, the enrichment ratio is ≤ 0.25.

On to GDSM, for which the enrichment ratio turned out to be 2.79.

As for GLTA, the enrichment ratio is ≤ 0.25. Take GLCK: the enrichment ratio was ≤ 0.25. The figure for RFTN is ≤ 0.25; for RWLE it is ≤ 0.25. With LIDA, the enrichment ratio was ≤ 0.25. The same measure for LWYT: ≤ 0.25; for VRCA: ≤ 0.25; for SCQC: ≤ 0.25.

As to MMSA, the enrichment ratio was ≤ 0.25.

On to DMSA, for which the enrichment ratio was ≤ 0.25. The same measure for DMMN: ≤ 0.25; for TMSA: 15.1; for TMGK: ≤ 0.25. The figure for TMMD is ≤ 0.25; for TMMS it is 14.5; for TMSR it is ≤ 0.25. Turning to TMMN, the enrichment ratio was determined as 11.5. The figure for TMMW is ≤ 0.25; for TMSQ it is 13.5; for KMMN it is ≤ 0.25.

Take FINQ: the enrichment ratio is ≤ 0.25. As for DCDV, the enrichment ratio is ≤ 0.25.

As to ECGF, the enrichment ratio was ≤ 0.25.

In the case of EREC, the enrichment ratio was ≤ 0.25. Take TNHL: the enrichment ratio is ≤ 0.25.

For the variant WDRM, the enrichment ratio is ≤ 0.25.

On to KETS, for which the enrichment ratio was ≤ 0.25. The figure for RLAR is ≤ 0.25. The same measure for DGIV: ≤ 0.25. Take KMLV: the enrichment ratio was ≤ 0.25.

On to FDFL, for which the enrichment ratio was ≤ 0.25. The same measure for TMVG: ≤ 0.25. Take DMSI: the enrichment ratio was ≤ 0.25.

For the variant TMTG, the enrichment ratio worked out at 3.06. The figure for TMSI is 14.2; for TMGG it is 15.7; for TMSK it is ≤ 0.25. The figure for TMMG is 23.4. MMMT: the enrichment ratio was ≤ 0.25.

For the variant TMWG, the enrichment ratio is ≤ 0.25.

As for TMMT, the enrichment ratio was 22.9.

As for TMMV, the enrichment ratio is 4.75.

Turning to TMWT, the enrichment ratio was ≤ 0.25.

Regarding IFIA, the enrichment ratio was ≤ 0.25. IGQM: the enrichment ratio was ≤ 0.25. The same measure for PWGS: ≤ 0.25; for AYGE: ≤ 0.25. The same measure for THGQ: ≤ 0.25.

As for LATF, the enrichment ratio was ≤ 0.25. For the variant VFAS, the enrichment ratio is ≤ 0.25.

As for ESNS, the enrichment ratio was ≤ 0.25. For the variant PACG, the enrichment ratio was ≤ 0.25. Regarding ITYK, the enrichment ratio is ≤ 0.25. The same measure for HKVF: ≤ 0.25. Take KKSE: the enrichment ratio is ≤ 0.25.

For ILEH, the enrichment ratio was ≤ 0.25. For TMQF, the enrichment ratio stood at 16.1. As for TMWQ, the enrichment ratio was ≤ 0.25. For the variant TMWH, the enrichment ratio was ≤ 0.25. The figure for DMQF is ≤ 0.25; for TMHP it is ≤ 0.25; for TMHQ it is 15.4. The figure for MPHD is ≤ 0.25; for PCPI it is ≤ 0.25. Turning to GGFW, the enrichment ratio was ≤ 0.25. The same measure for ESEG: ≤ 0.25; for PDQD: ≤ 0.25; for VWER: ≤ 0.25.
